The text below walks through data of PubChem BioAssay (NCATS).

Results filed as inconclusive are left out. A call without a number means that no potency is given here. Activity calls are given as the source filed them. Calls follow the shape of the dose curve; as a rule, active = well fitted curve in the direction sought with a large enough effect; inconclusive = small, poorly fitted or top-dose-only effect, or another doubt; inactive = no such curve, though single readings can be large; an effect the other way counts as inactive or inconclusive.

The target in one experiment is Luciferin 4-monooxygenase (Photinus pyralis) (UniProt P08659). Kind of experiment: Biochemical firefly luciferase enzyme assay for NPC (AID 624030).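 Also: purified P. pyralis luciferase at 10 nM with luciferin and ATP substrate; nearly all actives have a fitted effect of over 70% in size.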 The note with it: purified P. pyralis luciferase, luminescence, 5 min; series mostly up to 58.6 µM. In short, it runs like this: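 Counter-screen for direct inhibition of the luciferase enzyme by approved-drug library compounds, run at 10 nM enzyme in 50 mM Tris acetate (final). Luminescence was read within 5 min of enzyme-buffer addition and normalized to PTC124 versus DMSO (0%).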
Luciferin 4-monooxygenase (Photinus pyralis), sequence (P08659 whole entry, looked up): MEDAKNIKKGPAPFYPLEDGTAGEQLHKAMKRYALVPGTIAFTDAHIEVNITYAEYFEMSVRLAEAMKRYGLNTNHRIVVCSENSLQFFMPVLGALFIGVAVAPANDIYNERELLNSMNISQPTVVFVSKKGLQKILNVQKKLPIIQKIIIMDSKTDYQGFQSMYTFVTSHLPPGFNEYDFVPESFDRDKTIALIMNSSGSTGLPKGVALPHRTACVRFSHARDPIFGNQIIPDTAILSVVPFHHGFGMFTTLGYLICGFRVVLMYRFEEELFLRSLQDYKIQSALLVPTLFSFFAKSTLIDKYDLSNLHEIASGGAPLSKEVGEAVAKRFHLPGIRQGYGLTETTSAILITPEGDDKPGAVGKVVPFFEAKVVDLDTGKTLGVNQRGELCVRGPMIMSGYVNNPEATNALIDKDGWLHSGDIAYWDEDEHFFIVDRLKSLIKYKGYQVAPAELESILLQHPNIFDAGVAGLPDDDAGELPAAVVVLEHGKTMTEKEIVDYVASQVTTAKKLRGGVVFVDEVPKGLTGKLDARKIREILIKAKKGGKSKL
On to `FC(F)OC(F)(F)C(F)Cl` (centres undefined), for which the Potency result was “inactive”.

Turning to `c1cc2c(c(NC3=NCCN3)c1)CCCC2`, the Potency result was “inactive”.

As to `[Cl][Pt][Cl]`, the Potency result is “inactive”.

On to `c1csc(C2(N3CCCCC3)CCCCC2)c1`, for which the Potency result was “inactive”.

Consider `C=CCN(C1=NCCN1)c1c(Cl)cccc1Cl`, for which the Potency result is “inactive”.

Take `CCCC(=O)OC(C(Cl)(Cl)Cl)P(=O)(OC)OC` (centres undefined): the Potency entry is “inactive”.

Turning to `CCCC(C)(COC(N)=O)COC(=O)NC1CC1` (centres undefined), the Potency entry was “inactive”.

Tested on in another experiment: not listed separately
Put plainly: S16 Schwann cell viability assay (CellTiter-Glo assay) (AID 624031).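 Also: native untransfected S16 rat Schwann cells; nearly all actives have a fitted effect of over 70% in size.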 The note with it: S16 rat Schwann cells viability, 24 h; series mostly up to 57.5 µM. In short, it runs like this: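 Counter-screen for cytotoxicity: parental S16 rat Schwann cells lacking the PMP22 reporters, treated 24 h with compound, viability from cellular ATP by CellTiter-Glo luminescence, normalized to DMSO (0%) and no-cell wells.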
(ATP-based viability assays read luminescence as a measure of living cells.)
Turning to `FC(F)OC(F)(F)C(F)Cl` (centres undefined), the Potency entry was “inactive”.

As to `c1cc2c(c(NC3=NCCN3)c1)CCCC2`, the Potency entry is “inactive”.

In the case of `c1csc(C2(N3CCCCC3)CCCCC2)c1`, the Potency result was “inactive”.

Turning to `C=CCN(C1=NCCN1)c1c(Cl)cccc1Cl`, the Potency result is “inactive”.

Turning to `CCCC(=O)OC(C(Cl)(Cl)Cl)P(=O)(OC)OC` (centres undefined), the Potency entry is “inactive”.

As for `CCCC(C)(COC(N)=O)COC(=O)NC1CC1` (centres undefined), the Potency entry is “inactive”.

Tested on in a further experiment: not listed separately
Put plainly: S16 Schwann cell PMP22 intronic element firefly luciferase assay (AID 624032). Also: nearly all actives have a fitted effect of over 30% in size. The note with it: S16 rat Schwann cells, PMP22 element FLuc, 24 h; series mostly up to 57.5 µM. In short, it runs like this: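 Rat S16 Schwann cells stably carrying a PMP22 intronic element-driven Fluc reporter were seeded overnight, then exposed to compounds for 24 h at 37 °C. Luminescence was normalized to PTC124 (positive control) and DMSO (0% activity).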
On to `FC(F)OC(F)(F)C(F)Cl` (centres undefined), for which the Potency result is “inactive”.

`c1cc2c(c(NC3=NCCN3)c1)CCCC2`: the Potency entry is “inactive”.

Consider `c1csc(C2(N3CCCCC3)CCCCC2)c1`, for which the Potency result is “inactive”.

Regarding `C=CCN(C1=NCCN1)c1c(Cl)cccc1Cl`, the Potency result was “inactive”.

For `CCCC(=O)OC(C(Cl)(Cl)Cl)P(=O)(OC)OC` (centres undefined), the Potency result is “inactive”.

For the compound `CCCC(C)(COC(N)=O)COC(=O)NC1CC1` (centres undefined), the Potency result is “inactive”.
